From PubChem BioAssay AID488922 (Johns Hopkins Ion Channel Center, 2010) come the findings set out here.

In all, about 310,000 compounds went through this assay and about 3,800 (1.2%) were called active. The sample holds actives, similar compounds and a random draw of the others, so the mix is not that of the screen.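 How the source made its calls: active means ratio B-score over 3 SD below the library mean, with starting fluorescence within 5 SD of its mean; inactive means the rest, inconclusive results apart.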

The target in the experiment is Potassium channel subfamily K member 9 (Homo sapiens) (UniProt Q9NPC2). Description: KCNK9 potassium channel inhibitors, primary screen, HEK293 cells, thallium flux (AID 488922).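 On B-score: negative B-score means less thallium flux so channel inhibition.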 To be noted: HEK293 KCNK9, FluxOR thallium flux fluorescence, at 10 µM; active compounds read low.
Chain of Potassium channel subfamily K member 9 (Homo sapiens) (Q9NPC2 whole entry, looked up): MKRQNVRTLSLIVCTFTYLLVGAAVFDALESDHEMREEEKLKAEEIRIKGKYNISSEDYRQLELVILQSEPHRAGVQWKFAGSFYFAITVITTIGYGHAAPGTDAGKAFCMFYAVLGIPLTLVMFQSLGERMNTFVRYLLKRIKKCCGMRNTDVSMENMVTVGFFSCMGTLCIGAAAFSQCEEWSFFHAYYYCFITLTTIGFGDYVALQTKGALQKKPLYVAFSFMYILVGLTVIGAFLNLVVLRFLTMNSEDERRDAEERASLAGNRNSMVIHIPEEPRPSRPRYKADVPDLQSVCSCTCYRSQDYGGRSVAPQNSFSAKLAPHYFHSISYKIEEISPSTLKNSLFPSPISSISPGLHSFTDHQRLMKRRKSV
Turning to `CCc1noc(C)c1C(=O)Nc1nc(-c2ccccc2)cs1`, the B-score result was “inactive”.
As for `CC1CCN(S(=O)(=O)c2nnc(NC(=O)COc3ccccc3F)s2)CC1`, the entry is “inactive”; as for `O=C(C1CCN(C2CCN(Cc3ccc4cc(F)ccc4n3)CC2)CC1)N1CCCC1`, “inactive”; as for `CCCCCCCC1(C)NC(=O)N(CC(=O)Nc2cc(C)on2)C1=O` (centres undefined), “inactive”.
Next, `CCCCC(=O)Nc1c2c(nn1-c1ccc([N+](=O)[O-])cc1)CS(=O)(=O)C2`: “inactive”.
Next, `O=C(COC(=O)c1ccccc1SCC(=O)NC1CCCCC1)NC1CCCCC1`: “inactive”; `COc1ccccc1N1CCN(C(=O)c2cc3c(-c4ccc(Cl)cc4)nn(C)c3s2)CC1`: -13.6 (active); `Fc1ccc(/C=N/Nc2nc(-c3cccnc3)nc3ccccc23)cc1`: “inactive”.
Consider `CCOC(=O)C1CCc2nc3ccccc3c(=O)n21` (centres undefined), for which the B-score result was “inactive”.
In the case of `COC(=O)C1C(=O)NCC1c1ccc(C)cc1` (centres undefined), the B-score result is “inactive”.
Take `O=C(Nc1ccc(Br)c2cccnc12)c1ccc(Cn2cc([N+](=O)[O-])cn2)o1`: the B-score was -12.7 (active).
In the case of `CNC(=S)N/N=C/c1cn(Cc2ccc(C)cc2)c2ccccc12`, the B-score result was “inactive”.
As for `CNC(=O)C(=O)N/N=C/c1ccccn1`, the entry is “inactive”.
Turning to `O=C1CCN(Cc2ccc([N+](=O)[O-])cc2)CCN1[C@H](CO)Cc1ccccc1`, the B-score entry is “inactive”.
As for `Cc1ccccc1N1CCN(CC(=O)NCc2ccc(Cl)cc2)CC1`, the B-score entry is “inactive”.
On to `O=C(CN1CCN(Cc2ccccc2)CC1)Nc1ccc(F)c(F)c1`, for which the B-score result is “inactive”.
Next, `Cc1onc(-c2ccccc2Cl)c1C(=O)N(Cc1ccc(N(C)C)cc1)C(C)C`: “inactive”; `CCCN1C(=O)C(Cc2nc3ccccc3c(=O)n2-c2ccccc2)c2cc(C)ccc21` (centres undefined): -9.54 (active); `O=C(CN1CCN(c2nc(-c3ccccc3)cs2)CC1)NCc1ccc2c(c1)OCO2`: “inactive”.
Take `O=C(CNCCC1=CCCCC1)Nc1ccccc1N1CCCCCC1`: the B-score is -8.91 (active).
Next, `COc1ccc(C2CC(c3cccs3)=NN2C(=O)CSc2nnc(N)s2)cc1OC` (centres undefined): “inactive”; `COc1ccc(NC(=O)NN2CCN(C)CC2)c(OC)c1`: “inactive”.
On to `Cc1ccc2c(c1)N(CC(=O)N1CCC(O)CC1)C(=O)CO2`, for which the B-score result was “inactive”.
On to `CCOC(=O)c1sc(=S)n2c1[nH]c(=O)c1ccc(C(=O)OC)cc12`, for which the B-score entry is “inactive”.
Take `COc1ccc(NC(=O)C(=O)NCC(=O)Nc2cccc(C(F)(F)F)c2)cc1`: the B-score result is “inactive”.
In the case of `CN(CC(=O)Nc1cccc(F)c1)C(=O)C1=COCCO1`, the B-score result is “inactive”.
With `O=C(Cc1ccccc1)n1nc(-c2ccccc2)nc1NCc1ccco1`, the B-score was -9.15 (active).
Next, `COCc1cc(C(C)=O)ccc1OC`: “inactive”; `Cc1nn(C)c(C)c1C(C)NC(=O)c1ccc(OC2CCN(Cc3ccccn3)CC2)cc1` (centres undefined): “inactive”.
As to `O=C(CN1C(=O)c2ccccc2C1=O)NCc1ccc(C(=O)O)cc1`, the B-score result is “inactive”.
Next, `O=C(NCCc1ccc(Cl)cc1)C1CCCN1C(=O)NCc1ccccc1` (centres undefined): “inactive”; `CCOc1ccc(NC(=O)N(CCC(C)C)C(C)c2ccco2)cc1` (centres undefined): -7.13 (active); `COc1ccc2occ(C(=O)c3ccc(N=C(C)N(C)C)cc3)c2c1`: “inactive”.
On to `Cc1cc(=O)[nH]c(Nc2cccc(Br)c2)n1`, for which the B-score result is “inactive”.
Turning to `CN1CCN(CC#CCC2(O)c3ccccc3-c3ccccc32)CC1`, the B-score entry was “inactive”.
Next, `COc1ccccc1N1N=C(c2cccs2)CC1c1ccccc1` (centres undefined): “inactive”; `COc1ccc(C(C)=O)cc1COc1ccc(Cl)c(C)c1`: -10.5 (active).
Turning to `O=C(Nc1ccccc1[N+](=O)[O-])C1C(c2ccccc2)=C1c1ccccc1`, the B-score is -8.24 (active).
As for `COc1cccc(NC(=O)N2CCCC2C(=O)NC2CCCCC2)c1` (centres undefined), the entry is “inactive”.
As for `CCC(=O)Nc1nnc(S(=O)(=O)N2CCCc3ccccc32)s1`, the entry is “inactive”; as for `CC(C)C[C@@H](CO)N1CCN(Cc2ccc(O)cc2)CCC1=O`, “inactive”; as for `CN(CC(=O)Nc1ccc(S(=O)(=O)N2CCCC2)cc1)Cc1ccc(Cl)c(Cl)c1`, “inactive”.
On to `CCOC(=O)c1cc(C(=O)Nc2ccc(S(=O)(=O)Nc3ccc(OC)cc3)cc2)nn1C`, for which the B-score result is “inactive”.
Turning to `O=C(CSC1CC(=O)N(CCc2ccccc2)C1=O)Nc1ccc(Cl)cc1` (centres undefined), the B-score entry is “inactive”.
As for `CC1(C)CC(=O)C(C2c3ccccc3S(=O)(=O)c3ccccc32)C(=O)C1`, the entry is “inactive”; as for `Cc1onc(-c2ccc(Cl)cc2)c1-c1ccnn1S(=O)(=O)c1ccc(Cl)cc1`, -12.4 (active); as for `CCOc1cc(C)c(Cl)cc1S(=O)(=O)n1nnc2ccccc21`, “inactive”.
Take `COc1cc(C(=O)OC2CCOC2=O)c([N+](=O)[O-])cc1OC` (centres undefined): the B-score result was “inactive”.
Turning to `COc1cc(NC(=O)Nc2ccc(C)cc2)cc([N+](=O)[O-])c1`, the B-score result was “inactive”.
For `O=C1/C(=C/c2cccs2)CCC1C1CCCC1` (centres undefined), the B-score entry is “inactive”.
As to `Cc1cccc(N(C)C(=O)CN2C(=O)COc3ccc(S(=O)(=O)N4CCCCCC4)cc32)c1`, the B-score is -8.26 (active).
With `COc1ccccc1C(=O)Nn1cnnc1`, the B-score result is “inactive”.
On to `CCCc1cc(=O)oc2cc(OCC(=O)Nc3ccc(CN4CCOCC4)cc3)c(Cl)cc12`, for which the B-score entry was “inactive”.
Next, `Cc1noc(C)c1/C=N/Nc1ccc2ccccc2n1`: “inactive”.
For `COc1ccc(C2CC(c3cccs3)=NN2c2nc(C)c(C(C)=O)s2)cc1OC` (centres undefined), the B-score entry is “inactive”.
For `CSc1cccc(NC(=S)N(Cc2ccccc2)Cc2ccccn2)c1`, the B-score result is “inactive”.
Regarding `Cc1ccc2nc3c(cc(C(=O)NCCc4ccccc4)c(=N)n3CC3CCCO3)c(=O)n2c1` (centres undefined), the B-score result is “inactive”.
Next, `C[n+]1cc(-c2ccccc2)oc1-c1ccccc1`: “inactive”; `CCOC(=O)c1sc(=NC(=O)c2ccc(Br)cc2)n(C)c1C`: “inactive”; `Cc1nn(CC(=O)NCc2ccccn2)c(C)c1[N+](=O)[O-]`: “inactive”.
As for `CCOC(=O)CSC1=C(C#N)C(c2ccco2)C(C(=O)OCc2ccccc2)=C(C)N1` (centres undefined), the figure is -7.3 (active); as for `CC(=O)Nc1ccc(/C=N/Nc2ccc(C(=O)c3c(C)cc4ccccn34)cc2[N+](=O)[O-])cc1`, “inactive”; as for `CCC1Nc2ncnc(N3CCN(c4ccccc4)CC3)c2N(Cc2ccc(Cl)cc2)C1=O` (centres undefined), “inactive”.
`O=C1c2ccccc2C2=Nc3ccccc3SC(c3ccccc3F)C12` (centres undefined): the B-score is -9.81 (active).
Take `Cc1cccc(C)c1NC(=O)c1ccc(CN2CCc3ccccc3C2)cc1`: the B-score result was “inactive”.
Next, `O=[N+]([O-])c1ccc2c(c1)Nc1nc3ccccc3nc1N2`: “inactive”; `O=C(NCC(=O)N1CCCC(C(F)(F)F)C1)c1ccccc1F` (centres undefined): “inactive”.
Turning to `O=C(NC(=S)Nc1ccc2oc(=O)ccc2c1)c1ccc(-c2cccc(Cl)c2Cl)o1`, the B-score result was “inactive”.
On to `COc1cc(Cl)c(C)cc1NC(=O)CSc1nnc(-c2cccnc2)n1Cc1ccco1`, for which the B-score result was “inactive”.
As for `Cc1ccc(C2=Nc3c(ccc4ccccc34)C(c3ccncc3)=NN2)cc1`, the figure is -10.7 (active); as for `CCOc1ccc(-n2c(SCC(=O)NC3CCS(=O)(=O)C3)nnc2-c2cccnc2)cc1` (centres undefined), “inactive”; as for `CN(c1ccccc1)S(=O)(=O)c1cccc(NC(=O)Cc2c(F)cccc2Cl)c1`, -15.5 (active).
Next, `N/C(=N\OC(=O)COc1ccc([N+](=O)[O-])cc1)c1ccc(Br)cc1`: “inactive”.
In the case of `CCOC(=O)N/N=C/c1cn(Cc2ccccc2Cl)c2ccccc12`, the B-score was -9.45 (active).
In the case of `CCC[C@@H]1C[C@@]1(CCC)[C@@H](NC(=O)c1ccccc1)c1ccc(C(=O)OC)cc1`, the B-score entry is “inactive”.
Turning to `O=C(/C=C/c1cccs1)c1cc(Cl)ccc1OC(=O)N1CCOCC1`, the B-score entry is “inactive”.
As for `O=C(Nc1ccccc1Cl)/C(Cl)=C(\Cl)S(=O)c1ccccc1` (centres undefined), the figure is -6.6 (active).
Next, `O=C(O)CN1CCN(C(c2ccccc2)c2ccccc2)CC1`: “inactive”.
As for `COc1ccc([N+](=O)[O-])cc1-c1nc2ccccc2nc1-c1ccccc1`, the B-score is -9.17 (active).
As for `COc1ccc(CNC(=O)C2CCCC2)cc1`, the entry is “inactive”.
As to `CC1=NN(C(=O)c2ccc(Br)cc2)C(O)(c2ccccc2)C1` (centres undefined), the B-score entry is “inactive”.
As to `O=C(COC(=O)C1CC2C=CC1C2)Nc1ccccc1` (centres undefined), the B-score result is “inactive”.
As for `O=C(c1ccc(Br)o1)N1CCN(CCOc2ccccc2)CC1`, the entry is “inactive”; as for `CC(C)CC(COCc1ccc(Cl)cc1)N1CCN(C(=O)c2ccc(C(F)(F)F)cc2)CCC1=O` (centres undefined), -8.19 (active).
As to `CCCCNS(=O)(=O)c1ccc2nc(SCC(=O)Nc3cc(C)cc(C)c3)[nH]c2c1`, the B-score entry was “inactive”.
Regarding `COc1ccc(-c2csc3ncnc(N4CCN(S(=O)(=O)c5cccc(F)c5)CC4)c23)cc1`, the B-score entry is “inactive”.
Turning to `CN1CC(=O)N=C1N`, the B-score result is “inactive”.
Consider `COc1ccc(N(CCC#N)S(=O)(=O)c2ccc(Cl)cc2)cc1`, for which the B-score entry is “inactive”.
As for `CCCCCCCC(=O)NC(Nc1ccccc1OC)C(Cl)(Cl)Cl` (centres undefined), the entry is “inactive”; as for `CC(C)CCNC(=O)CN(C(=O)Cn1nnc(-c2ccc(F)cc2)n1)C1CCCC1`, “inactive”.
As for `COc1cc(C(=O)Nc2oc(-c3ccccc3)c(-c3ccccc3)c2C#N)cc(OC)c1OC`, the figure is -6.66 (active).
In the case of `CCc1ccccc1NC(=S)Nc1cc(OC)c(NC(=O)C(C)C)cc1OC`, the B-score entry was “inactive”.
Take `N#Cc1c(NC(=O)CCCN2C(=O)c3ccccc3C2=O)oc(-c2ccccc2)c1-c1ccccc1`: the B-score entry was “inactive”.
With `Cc1ccc(SCC2=NNC(=O)C2)cc1`, the B-score entry is “inactive”.
Next, `COc1ccc(-c2nc3cc([N+](=O)[O-])ccc3o2)cc1OC`: “inactive”.
For the compound `CCCc1nc2ccccc2c(=O)n1/N=C/c1ccc(O)c(O)c1`, the B-score result is “inactive”.
Next, `Cc1ccc(CNC(=O)CCS(=O)(=O)c2ccc3c(c2)CC(C)N3C(=O)C2CC2)o1` (centres undefined): “inactive”; `Cc1ccc(C)c(NC(=O)CSc2nc3c(oc4ccccc43)c(=O)n2-c2ccccc2)c1`: -7.91 (active).
Next, `CC(NCC(=O)Nc1cc(Cl)cc(Cl)c1)c1ccccc1` (centres undefined): “inactive”.
Next, `Cc1cccc(C)c1NC(=S)N(Cc1cccnc1)Cc1ccccc1Cl`: “inactive”; `O=C(Nc1cccc(CCc2ccccn2)c1)c1ccc(Cl)cc1`: “inactive”; `CSc1ccc(/C=C/C(=O)NC23CC4CC(CC(C4)C2)C3)cc1`: “inactive”.
As to `CCNCCC(=O)N1c2ccccc2Sc2ccc(NC(=O)OCC)cc21`, the B-score result was “inactive”.
For the compound `Cc1ccc(C)c(Cn2cnc3c(oc4ccccc43)c2=O)c1`, the B-score entry was “inactive”.
Next, `c1ccc(C2=Nc3cccc4cccc(c34)N2)cc1`: “inactive”; `COc1cc(C(=O)NCC2(c3ccccc3)CCCC2)ccc1OC(C)C`: “inactive”.
Consider `CCOc1ccc(CN(Cc2ccco2)S(=O)(=O)c2ccc(-n3cnnn3)c(OC)c2)cc1`, for which the B-score result was “inactive”.
Regarding `Cc1cc(C)c(C)c(S(=O)(=O)N2CCN(C(=O)c3ccc4c(=O)n5c(nc4c3)CCC5)CC2)c1C`, the B-score result is “inactive”.
Next, `CCCC1=Nc2cc(C(=O)NCCN3CCCC3)ccc2Sc2ccccc21`: “inactive”; `CCCc1nc2c(c(=O)c3ccccc3n2C)c(=O)n1-c1cc(C)cc(C)c1`: “inactive”.
For the compound `CCC(C)NC(=O)CN(C1CCCCC1)S(C)(=O)=O` (centres undefined), the B-score entry is “inactive”.
With `CN1C2CCC1/C(=C\c1ccccc1Cl)C(=O)/C2=C\c1ccccc1Cl`, the B-score was -8.6 (active).
On to `COc1ccc(C(=O)CSc2nc(C)cc(C)n2)cc1[N+](=O)[O-]`, for which the B-score entry was “inactive”.
As for `CCOC(=O)Cc1csc(SCC(=O)NC(C)C23CC4CC(CC(C4)C2)C3)n1` (centres undefined), the entry is “inactive”; as for `Cc1ccc2c(c1)N(CC(=O)N(Cc1ccccn1)Cc1ccco1)C(=O)C(C(C)C)O2` (centres undefined), “inactive”.
Regarding `O=C(Nc1ccccc1)N1CCN(C(=O)Nc2ccccc2)CC1`, the B-score result is “inactive”.
Next, `O=C(Oc1ccc(Br)cc1C(=S)N1CCOCC1)c1cccc([N+](=O)[O-])c1`: -16.4 (active); `CNC(=O)c1sc(Nc2ccc(OCc3ccccc3)cc2)nc1C`: “inactive”; `O=C(COc1ccc2ccccc2c1)N1CCN(C(=O)c2cccs2)CC1`: “inactive”.
